Rows were chosen to be rich in hits. Some 3.9% of all compounds tested hit in one or more screens of this group.
Tb PFK inh-1: qHTS Assay to Find Inhibitors of T. brucei phosphofructokinase; AID 485367, 2010; Potency, µM (highest dose often 57.5 µM), for inactives: top-dose activity, negative = inhibition, hits mostly inhibitors; 330,000 tested, 0.17% active; T. brucei PFK, ADP-Glo luminescence; ATP-dependent 6-phosphofructokinase (Trypanosoma brucei brucei), O15648;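 also: 0% = uninhibited 1x PFK enzyme wells and -100% = no-enzyme wells; nearly all actives have a fitted effect of over 60% in size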
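Compounds were pin-transferred as a titration series up to 57 uM into substrate buffer (0.5 mM F6P, 0.1 mM ATP, pH 8.0), then 1.25 nM PFK was added and reactions ran 45 min before ADP-Glo detection.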
VDR inh: Inhibitors of the vitamin D receptor (VDR): qHTS. VDR-SRC2-3 peptide fluorescence polarization, 2 h. Potency, µM, inactives show max response, negative = inhibition, actives largely listed as inhibitors. 400,000 tested, 0.93% active; also: % is scaled to controls: 0 for no effect and ±100 for the full control effect
Target sequence (P11473 whole entry, looked up): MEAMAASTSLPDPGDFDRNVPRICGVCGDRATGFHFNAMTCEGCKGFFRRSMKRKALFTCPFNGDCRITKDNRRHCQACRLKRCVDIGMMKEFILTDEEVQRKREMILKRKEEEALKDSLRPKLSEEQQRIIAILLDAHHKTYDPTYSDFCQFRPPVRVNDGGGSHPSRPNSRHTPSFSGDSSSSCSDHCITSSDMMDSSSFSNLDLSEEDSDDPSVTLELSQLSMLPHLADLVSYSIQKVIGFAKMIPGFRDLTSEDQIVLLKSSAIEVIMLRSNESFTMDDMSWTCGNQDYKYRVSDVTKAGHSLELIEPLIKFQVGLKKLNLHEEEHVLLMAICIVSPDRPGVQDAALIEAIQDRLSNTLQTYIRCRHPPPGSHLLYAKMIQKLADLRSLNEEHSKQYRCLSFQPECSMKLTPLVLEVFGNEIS
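The screen uses fluorescence polarization to detect compounds that interfere with recruitment of the SRC2-3 coactivator peptide to VDR; plates are read after 2 h at room temperature.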
PLK1 PBD inh: qHTS for Inhibitors of PLK1-PDB (polo-like kinase 1 - polo-box domain): Primary Screen; Serine/threonine-protein kinase PLK1 (Homo sapiens), P53350; AID 720504, 2013; 360,000 tested, 2.8% active; Plk1 PBD binding of FITC phosphopeptide, fluorescence polarization; Potency, µM, without a hit: max response, negative = inhibition, most hits filed as inhibitors; also: series mostly up to about 57 µM; % is scaled to controls: 0 for no effect and ±100 for the full control effect; nearly all actives have a fitted effect of over 65% in size
BRCA1 expr up: qHTS Assay to Identify Small Molecule Activators of BRCA1 Expression. Potency, µM (titrated, usually from 46.1 µM), inactives show at the highest dose activation, most hits filed as activators. MCF7-BRCA1-FFLuc reporter, luminescence, 48 h; response scale: scaled: vehicle 0%, 10 µM genistein 100%. 380,000 tested, 1.1% active; also: nearly all actives have a fitted effect of over 80% in size
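Cells: MCF7-BRCA1-FFLuc, 2000/well. Exposure: 48 h, 37 °C, 5% CO2. Read: luminescence, 15 min post-substrate. Controls: genistein 10 microM (maximal activation), DMSO (neutral).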
Tb PFK KinaseGlo: Tb PFK orthogonal confirmatory assay using ATP depletion (Kinase-Glo Plus) as an alternative measure of Tb PFK activity: Hit Validation | 1,100 tested, 47% active | Tb PFK enzyme, ATP depletion, Kinase-Glo Plus luminescence | shares compounds with Tb PFK inh-1 | Potency, µM (titrated, usually from 57.5 µM), without a hit: top-dose inhibition; calls by dose curve; also: nearly all actives have a fitted effect of over 60% in size
Tb PFK inh-2: Inhibitors of T. brucei phosphofructokinase: Hit Validation | shares compounds with Tb PFK inh-1 | AID 504637, 2011 | 1,100 tested, 41% active | purified T. brucei PFK, ADP-Glo luminescence, 45 min | Potency, µM (series often up to 57.5 µM), for inactives: at the top dose activity change, negative = inhibition, usual class: inhibitors;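 also: plate controls were full PFK enzyme control for no effect and no enzyme control for full effect; nearly all actives have a fitted effect of over 60% in size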
* = called active by the depositor; u = inconclusive; x = not tested or not shown. Unless noted, calls follow the shape of the dose curve; as a rule, active = well fitted curve in the direction sought with a large enough effect; inconclusive = small, poorly fitted or top-dose-only effect, or another doubt; inactive = no such curve, though single readings can be large; an effect the other way counts as inactive or inconclusive. Potency is read from the fitted curve at half-maximal effect.

SMILES | Tb PFK inh-1 | VDR inh | PLK1 PBD inh | BRCA1 expr up | Tb PFK KinaseGlo | Tb PFK inh-2
CCN(CC)c1ccc(/C=C2\C(=O)NC(=S)N(C)C2=O)o1 | -4% | 8% | 91% | 91% | x | x
C[C@@H]1Cc2c(Cl)cc(C(=O)N[C@@H](Cc3ccccc3)C(=O)O)c(O)c2C(=O)O1 | x | 0% | x | x | x | x
CC(=O)NCCc1c[nH]c2ccccc12 | -1% | 0% | -7% | -3% | x | x
CC1C(=O)OC2C(O)C34C5OC(=O)[C@@]3(OC3OC(=O)[C@H](O)[C@]34C(C(C)(C)C)C5O)[C@]12O (some centres undefined) | x | 2% | x | x | x | x
Cc1ccc(/C=C2/NC(=O)N(Cc3ccc(Br)cc3)C2=O)o1 | 15µM* | u | -8% | -23% | u | u
NC(=S)N=Nc1ccc(NN=C(N)N)cc1 | u | 18µM* | 3.8µM* | -20% | 6.7µM* | 13µM*
NC(=O)C1CCN(/C=C2\C(=O)NC(=O)N(Cc3ccco3)C2=O)CC1 | -7% | 0% | u | -4% | x | x
COc1ccc(Br)cc1C1SCC(=O)Nc2c1c(C)nn2-c1ccccc1C (centres undefined) | x | -9% | x | x | x | x
O=C(O)c1ccccc1NS(=O)(=O)c1cccc(-n2sc3ccccc3c2=O)c1 | 2.4µM* | 10µM* | 3.4µM* | -30% | 12µM* | 24µM*
O=C(Cc1ccc(Br)cc1)Nc1ccc(S(=O)(=O)N2CCCC2)cc1 | 19µM* | x | x | x | 11µM* | 21µM*
CCn1c(O)c(N=Nc2cccc(S(=O)(=O)N3CCOCC3)c2)c(=O)n(CC)c1=S | -9% | 1% | -14% | 16% | x | x
CCN(CC)C(=O)N[C@@H]1C[C@H]2c3cccc4[nH]cc(c34)C[C@@H]2N(C)C1 | x | 3% | x | x | x | x
O=C(O)CCC(=O)Nc1ccc(SSc2ccc(NC(=O)CCC(=O)O)cc2)cc1 | u | u | 0.95µM* | -15% | 8.5µM* | 17µM*
O=C(c1ccccc1)c1cn(CC(=O)N2CCCC2)c2ccccc12 | -4% | 14% | -3% | -5% | x | x
Cc1cc(/C=C2\C(=O)NC(=O)N(Cc3ccccc3)C2=O)c(C)n1C1CC1 | 3% | 2% | -14% | 3% | x | x
CCC1COC(Cn2cncn2)(c2ccc(Cl)cc2Cl)O1 (centres undefined) | x | -13% | x | x | x | x
CCOC(=O)c1ncc2[nH]c3ccc(OCc4ccccc4)cc3c2c1COC | x | -1% | x | x | x | x
C=C1C2CC[C@@]3(C)C(c4ccoc4)OC(=O)C[C@@]13OC1CC(=O)C(C)(C)C(C(OC(C)=O)C(=O)OC)[C@@]12C (some centres undefined) | x | -7% | x | x | x | x
Nc1ncnc2c1ncn2[C@@H]1O[C@H](COP(=O)(O)OP(=O)(O)OP(=O)(O)O)[C@@H](O)[C@H]1O | u | -6% | -3% | 28% | -29% | u
CC(=O)NC1=NN(C(C)=O)C(C)(c2ccccc2)S1 (centres undefined) | u | 3% | -2% | -81% | 1% | -1%
NCC(=O)c1ccc2ccccc2c1 | x | x | x | 5% | x | x
COC(=O)C1=C(c2ccc(OC)c(OC)c2)C[C@@H]2CC[C@H]1N2C(=O)NCc1ccco1 | -2% | -21% | -5% | 10% | x | x
O=C(Nc1ccc(Cl)c(Cl)c1)N1CCSC1c1ccco1 (centres undefined) | 13µM* | -9% | -4% | -81% | 12% | -11%
CNCCc1ccc(O)c(O)c1 | x | u | -2% | -40% | x | x
c1ccc(CCNCc2cccnc2)cc1 | 1% | 3% | 5% | -14% | x | x
COc1ccc(C(=O)OCC(=O)NCc2ccco2)cc1OC | u | 5% | -9% | 12% | u | u
O=C(Nc1cccc(F)c1)N1CC2(CCN(C(=O)Oc3ccccc3)CC2)C1 | x | -7% | x | x | x | x
CCN1C(=O)C(=C2C=C(C)N(Cc3ccco3)C(C)=C2)C(=O)N(CC)C1=S | -3% | 2% | -11% | -4% | x | x
O=S1(=O)N(Cc2ccccc2Cl)CCCN1Cc1ccccc1Cl | x | -6% | x | x | x | x

Screening results (PubChem)
